Bioassay records from PubChem.
Most compounds without a hit are left out; they make up all but 3.1% or so of the library.
MBD2 DNA inh: MBD2-methylated oligo binding inhibition. AID 686964. TR-FRET, MBD2 binding to methylated oligonucleotide. Q9UBB5. inhibition, % at 4.4 µM. 370,000 tested, 0.31% active; in the data active means inhibition above about 13%
LEDGF integ inh: blocks HIV-1 LEDGF/p75-dependent DNA integration; inhibition, % at 3.7 µM; TR-FRET IN-LEDGF/p75 DNA integration, Eu/Cy5; 370,000 tested, 0.64% active;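 active means inhibition above the screen-wide mean plus 3 SD, cut at about 13% in these data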;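 further: signal is the Cy5 over europium emission ratio at 671 and 618 nm; 0% = plate median of compound wells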
UHRF1 binding: UHRF1 methyl-DNA binding inhibition; Q96T88; UHRF1 binding to methylated oligo, TR-FRET; inhibition, % at 4.4 µM; 370,000 tested, 0.75% active; AID 687016; in the data active means inhibition above about 21%;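 further: UHRF1 SRA domain binding a hemimethylated CpG hairpin DNA probe; 0% = median of test compound wells and 100% = reference inhibitor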
proKLK7 act: activates the human kallikrein-7 zymogen. P49862. purified proKLK7, EDANS-DABCYL substrate fluorescence; 100% is mature enzyme control, 0% vehicle. activation, % at 7 µM. 370,000 tested, 0.9% active. AID 652039;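 active means activation above the mean of all tested compounds plus 3 SD, computed per campaign excluding outliers beyond control limits, cut at about 13% in these data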
Rin1-Abl PPI inh: blocks binding of human Rin1 to Abl; P00519+Q13671; TR-FRET Rin1/Abl binding, biochemical; inhibition, % at 7.35 µM; 360,000 tested, 0.4% active; AID 588664; in the data active means inhibition above about 5%, passing the limit was not always enough
Neddyl block: blocks human cullin neddylation; P61081+Q13564; TR-FRET cullin neddylation, biochemical; calls only at 25 µM; 360,000 tested, 0.58% active; in the data active means inhibition above about 36%
Target sequence (P61081 whole entry, looked up): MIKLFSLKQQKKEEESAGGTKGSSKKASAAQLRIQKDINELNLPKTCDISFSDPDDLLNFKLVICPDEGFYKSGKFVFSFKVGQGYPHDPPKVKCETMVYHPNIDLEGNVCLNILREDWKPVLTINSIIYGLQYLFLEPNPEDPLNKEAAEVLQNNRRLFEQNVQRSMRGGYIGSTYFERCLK
Target sequence (Q13564 whole entry, looked up): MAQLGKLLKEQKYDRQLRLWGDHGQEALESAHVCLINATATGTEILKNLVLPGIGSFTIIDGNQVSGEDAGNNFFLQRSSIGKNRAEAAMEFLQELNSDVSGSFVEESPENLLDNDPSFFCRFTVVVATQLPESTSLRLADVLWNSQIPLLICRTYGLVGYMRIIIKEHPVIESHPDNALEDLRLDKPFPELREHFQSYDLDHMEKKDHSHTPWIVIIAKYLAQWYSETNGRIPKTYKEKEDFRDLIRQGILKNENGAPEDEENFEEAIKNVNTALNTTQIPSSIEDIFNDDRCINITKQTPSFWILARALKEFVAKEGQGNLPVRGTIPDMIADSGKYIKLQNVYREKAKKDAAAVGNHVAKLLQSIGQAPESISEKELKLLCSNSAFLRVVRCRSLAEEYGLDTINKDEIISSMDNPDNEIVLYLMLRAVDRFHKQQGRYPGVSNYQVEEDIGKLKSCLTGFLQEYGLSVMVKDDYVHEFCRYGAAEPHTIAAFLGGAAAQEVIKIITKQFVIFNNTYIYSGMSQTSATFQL
proKLK7 act conf: confirmation of human kallikrein-7 zymogen activators; shares compounds with proKLK7 act; purified proKLK7, EDANS-DABCYL substrate fluorescence; scaled: vehicle 0, mature enzyme 100; activation, % at 7 µM; 3,200 tested, 68% active; AID 686949;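 active means activation, as change over the incubation, above the mean of all tested compounds plus 3 SD, cut at about 13% in these data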
EDANS-DABCYL int: fluorescence interference counter-screen for KLK7 activators | shares compounds with proKLK7 act | EDANS-DABCYL substrate fluorescence interference, no enzyme, 4 h; solvent 0%, active enzyme control 100% | activation, % at 7 µM | 3,200 tested, 80% active | AID 686952;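 active means activation above the all-compound mean plus 3 SD, ignoring values outside control-based bounds, cut at about 4.8% in these data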;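 further: value is the 4 h activation minus the activation read at time zero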
EDANS interf: counter-screen for kallikrein-7 activators: EDANS-DABCYL interference, dose response. EC50, µM. 250 tested, 20% active. EDANS-DABCYL peptide fluorescence interference, no enzyme. shares compounds with proKLK7 act. AID 720493;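 active means compounds that raise the fluorescence signal in this interference counterscreen, with EC50 at or below 10 µM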;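 further: intact quenched peptide substrate alone read at 355 nm excitation and 520 nm emission; signal is fluorescence gain from T0 to T4 after four hours at room temperature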
Numbers without * were called inactive; i = inactive; . = no result shown.

SMILES	MBD2 DNA inh	LEDGF integ inh	UHRF1 binding	proKLK7 act	Rin1-Abl PPI inh	Neddyl block	proKLK7 act conf	EDANS-DABCYL int	others
N#CC1c2ccccc2-n2nncc2CN1S(=O)(=O)c1cc(Cl)cc(Cl)c1 (stereo unspecified)	3	4	0	0	10	i	.	.
COC(=O)C1=C(c2ccc(F)cc2F)C[C@@H]2CC[C@H]1N2C(=O)N1CCC(O)CC1	0	3	3	0	0	i	.	.
CCc1ccccc1NC(=O)CNC1CCCCC1	2	-3	2	0	-1	i	.	.
COC(=O)C1=C(c2c(C)noc2C)C[C@@H]2CC[C@H]1N2C(=O)N1CCC(C)CC1	3	-1	0	1	-2	i	.	.
CCOc1ccc(-c2cc(C)[n+](CCO)c(-c3ccc(OCC)cc3)c2)cc1	1	0	0	94*	0	.	70*	69*
COCCOC(=O)c1c(N)n(Cc2ccccc2)c2nc3ccccc3nc12	-5	2	-4	32*	0	.	-52	-152
CCOC(=O)c1c(N)n(Cc2ccco2)c2nc3ccccc3nc12	-5	2	-7	47*	-1	.	60*	78*
COc1ccc(/C=C/C=C2C(=O)NC(=S)NC2=O)cc1	-2	-1	4	1	6	i	.	.
CCC(C)C1NC(=O)C(NC(=O)C(CC(C)C)N(C)C(=O)C2CCCN2C(=O)C(C)O)C(C)OC(=O)C(Cc2ccc(OC)cc2)N(C)C(=O)C2CCCN2C(=O)C(CC(C)C)NC(=O)[C@H](C)C(=O)[C@H](C(C)C)OC(=O)CC1O (stereo partly specified)	2	1	6	0	1	i	.	.
COc1ccc(-c2cc(=NCCC(=O)O)c3cc(C)ccc3o2)cc1	2	0	-13	85*	-6	i	69*	73*
Cn1c(O)c(/C=C2\C=Nc3ccccc32)c(=O)n(C)c1=O	0	-1	0	0	-2	i	.	.
CC(=O)N1CCC2(CC1)CC(=O)c1cc(OCC(=O)N3CCC4(CC3)OCCO4)ccc1O2	0	1	0	36*	-1	.	70*	65*
O=c1ccc2cc(O[C@@H]3O[C@H](CO)[C@@H](O)[C@H](O)[C@H]3O)c(O)cc2o1	0	-4	-1	53*	-1	i	67*	71*
Cc1cc(OCC(=O)N2CCC(C(=O)O)CC2)c2c3c(c(=O)oc2c1)CCC3	2	-3	-1	19*	0	.	13*	16*
COc1ccc(NC(=O)N2C[C@@H]3C[C@@H](C2)c2cccc(=O)n2C3)c(OC)c1	-2	-1	3	1	-2	i	.	.
CC[C@@]1(O)C(=O)OCc2c1cc1n(c2=O)Cc2cc3c(NC(=O)CN)cccc3nc2-1	0	0	-6	350*	-7	.	109*	99*
C=CCSc1nc2c(c(-c3ccsc3)c1C#N)CN(C)CC2	-8	1	-6	0	0	i	.	.
CC(=O)N1CCC2(CC1)CC(=O)c1cc(OCC(=O)N3CCN(C)CC3)ccc1O2	1	3	1	42*	2	.	63*	68*
